Counter-ions that a name gives are not always drawn.
How the values were obtained:
Settings in all cases: compound concentration in added solution (µM; 5 µl added to 20 µl cells): 10; 18 h
[1] = tested on: A431; experiment: LBPA endosome anti-LBPA integrated intensity (sum per cell), Z-score; higher = more LBPA staining
Summary of the method: (§1)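 After 18 h on 5 µl of 10 µM compound solution in duplicate 384-well imaging plates, HeLa MZ or A431 cells, seeded at 3,500 per well in 20 µl, were fixed with 4% PFA. They were then labelled with 6C4 anti-LBPA antibody, filipin, propidium iodide and CellTracker green, and four 20× fields were recorded per well. Integrated LBPA or filipin intensity per cell, whole-cell or within LBPA endosomes, came from MetaXpress segmentation and was normalised to Z-scores in AcuityXpress.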

[2] = tested on: HeLa MZ; experiment: as above
Summary of the method: as §1

[3] = tested on: A431; experiment: whole-cell filipin (free cholesterol) integrated intensity, Z-score; higher = more cholesterol staining
Summary of the method: as §1

[4] = tested on: HeLa MZ; experiment: as above
Summary of the method: as §1

[5] = tested on: A431; experiment: filipin (cholesterol) integrated intensity within LBPA endosomes, Z-score; higher = more cholesterol in LBPA endosomes
Summary of the method: as §1

[6] = tested on: HeLa MZ; experiment: as above
Summary of the method: as §1

| SMILES | LBPA endosome anti-LBPA integrated intensity (z-score) [1] | LBPA endosome anti-LBPA integrated intensity (z-score) [2] | whole-cell filipin (z-score) [3] | whole-cell filipin (z-score) [4] | filipin (z-score) [5] | filipin (z-score) [6] |
| --- | --- | --- | --- | --- | --- | --- |
| CN(C)CCC(c1ccccc1)c1ccccn1 (configuration not stated) [Pheniramine maleate] | -0.513 | 0.0628 | -0.745 | -0.51 | -0.53 | -0.436 |
| OC(CCN1CCCCC1)(c1ccccc1)C1CC2C=CC1C2 (configuration not stated) [Biperiden hydrochloride] | 1.21 | 1.45 | -0.251 | -0.585 | 0.329 | 0.363 |
| C#C[C@]1(O)CC[C@H]2[C@@H]3CCC4=CC(=O)CC[C@@H]4[C@H]3CC[C@@]21CC [Norgestrel-(-)-D] | -0.501 | -0.275 | -0.421 | -0.79 | -0.478 | -0.446 |
| CC(C)NCC(O)c1ccc(NS(C)(=O)=O)cc1 (configuration not stated) [Sotalol hydrochloride] | -0.295 | -0.419 | 0.181 | 0.261 | -0.181 | -0.219 |
| CCCN(CCC)C(=O)C(CCC(=O)O)NC(=O)c1ccccc1 (configuration not stated) [Proglumide] | -0.629 | -1.36 | -1.22 | -0.766 | -0.53 | -0.607 |
| CCn1cc(C(=O)O)c(=O)c2cc(F)c(N3CCNCC3)cc21 [Norfloxacin] | -0.548 | -0.705 | -0.938 | -1.18 | -0.584 | -0.612 |
| NS(=O)(=O)c1cc2c(cc1Cl)N=CNS2(=O)=O [Chlorothiazide] | -0.508 | -0.375 | -0.521 | -0.988 | -0.472 | -0.537 |
| CCOC(=O)n1ccn(C)c1=S [Carbimazole] | -0.395 | 0.106 | -0.405 | -0.308 | -0.513 | -0.531 |
| CCN(Cc1ccncc1)C(=O)C(CO)c1ccccc1 (configuration not stated) [Tropicamide] | -0.503 | -0.535 | -0.78 | -0.974 | -0.52 | -0.592 |
| CC[N+](C)(CC)CCOC(=O)C1c2ccccc2Oc2ccccc21 [Methantheline bromide] | -0.356 | -0.164 | -0.155 | -0.214 | -0.359 | -0.379 |
| CC[C@H]1OC(=O)C[C@@H](O)[C@H](C)[C@@H](O[C@@H]2O[C@H](C)[C@@H](O[C@H]3C[C@@](C)(O)[C@@H](O)[C@H](C)O3)[C@H](N(C)C)[C@H]2O)[C@@H](CC=O)C[C@@H](C)C(=O)/C=C/C(C)=C/[C@@H]1CO[C@@H]1O[C@H](C)[C@@H](O)[C@@H](OC)[C@H]1OC [Tylosin] | -0.392 | 0.456 | -0.334 | -0.339 | -0.399 | -0.321 |
| C[C@](N)(Cc1ccc(O)c(O)c1)C(=O)O [Methyldopa (L,-)] | -0.446 | -0.811 | -0.449 | 0.0391 | -0.366 | -0.319 |
| C[C@@H](O)[C@H]1C(=O)N2C(C(=O)O)=C(S[C@@H]3CN[C@H](C(=O)N(C)C)C3)[C@H](C)[C@H]12 [Meropenem] | -0.501 | -0.52 | 0.0963 | -0.649 | -0.531 | -0.725 |
| CN1CCN(C2=Nc3ccccc3Oc3ccc(Cl)cc32)CC1 [Loxapine succinate] | 0.352 | 1.12 | 0.0252 | -0.743 | 0.0734 | -0.11 |
| C=C[C@H]1CN2CC[C@H]1C[C@@H]2[C@@H](O)c1ccnc2ccc(OC)cc12 [Quinidine hydrochloride monohydrate] | 0.635 | 0.796 | 0.722 | -0.0406 | 0.638 | 0.436 |
| O=C1O[C@H]([C@@H](O)CO)C(O)=C1O [Ascorbic acid] | -0.608 | -0.991 | -0.369 | 0.278 | -0.529 | -0.527 |
| c1ccc2c(c1)CCCC2C1=NCCN1 (configuration not stated) [Tetrahydrozoline hydrochloride] | -0.429 | 1.07 | -0.35 | 0.315 | -0.366 | 0.0856 |
| CCN(CC)C(=O)N1CCN(C)CC1 [Diethylcarbamazine citrate] | -0.522 | -0.824 | -0.731 | -0.758 | -0.529 | -0.553 |
| Nc1ccc(S(=O)(=O)Nc2ncccn2)cc1 [Sulfadiazine] | -0.494 | -0.985 | -0.718 | -0.987 | -0.481 | -0.62 |
| CCN(CC)CCOC(=O)C(c1ccccc1)C1CCCCC1 (configuration not stated) [Drofenine hydrochloride] | 1.02 | 2.6 | 1.05 | 0.772 | 1.02 | 1.12 |
| CO[C@@]1(NC(=O)Cc2cccs2)C(=O)N2C(C(=O)O)=C(COC(N)=O)CS[C@@H]21 [Cefoxitin sodium salt] | -0.479 | 0.482 | -0.426 | -0.439 | -0.487 | -0.515 |
| CC(C)[N+](C)(CCOC(=O)C1c2ccccc2Oc2ccccc21)C(C)C [Propantheline bromide] | -0.352 | 0.315 | -0.217 | 0.064 | -0.366 | -0.177 |
| CC1=C(/C=C/C(C)=C/C=C/C(C)=C\C(=O)O)C(C)(C)CCC1 [Isotretinoin] | -0.383 | -0.562 | -0.622 | -0.961 | -0.488 | -0.54 |
| C[C@H](CCC(=O)O)[C@H]1CC[C@H]2[C@@H]3[C@@H](O)C[C@@H]4C[C@H](O)CC[C@]4(C)[C@H]3CC[C@]12C [Urosiol] | -0.47 | -1.19 | -0.529 | -0.329 | -0.433 | -0.53 |

| SMILES | LBPA endosome anti-LBPA integrated intensity (z-score) [1] | LBPA endosome anti-LBPA integrated intensity (z-score) [2] | whole-cell filipin (z-score) [3] | whole-cell filipin (z-score) [4] | filipin (z-score) [5] | filipin (z-score) [6] |
| --- | --- | --- | --- | --- | --- | --- |
| Cc1ccc(N(CC2=NCCN2)c2cccc(O)c2)cc1 [Phentolamine hydrochloride] | -0.384 | 0.635 | -0.578 | -0.161 | -0.477 | -0.0953 |
| C(=C\c1ccccc1)/CN1CCN(C(c2ccccc2)c2ccccc2)CC1 [Cinnarizine] | -0.223 | 0.618 | -0.605 | -0.52 | -0.314 | -0.0159 |
| CCOC(=O)[C@H](CCc1ccccc1)N[C@@H](C)C(=O)N1[C@H](C(=O)O)C[C@@H]2CCC[C@@H]21 [Ramipril] | -0.401 | -1.57 | -0.0336 | -0.633 | -0.446 | -0.529 |
| CC(=O)OCC(=O)[C@@]1(O)CC[C@H]2[C@@H]3CCC4=CC(=O)CC[C@]4(C)[C@@]3(F)[C@@H](O)C[C@@]21C [Fludrocortisone acetate] | -0.127 | -0.216 | -0.382 | -0.957 | -0.321 | -0.564 |
| Nc1ccn([C@H]2CC[C@@H](CO)O2)c(=O)n1 [Zalcitabine] | -0.426 | -0.556 | 0.221 | 0.402 | -0.388 | -0.459 |
| CN(C)CCCC1(c2ccc(F)cc2)OCc2cc(C#N)ccc21 (configuration not stated) [Citalopram Hydrobromide] | -0.329 | 1.58 | 0.204 | 0.212 | -0.352 | 0.534 |
| Clc1ccc2c(c1)CCc1cccnc1C2=C1CCNCC1 [Desloratadine] | 3.93 | 2.5 | 1.63 | 0.223 | 2.69 | 2.81 |
| CCCC1O[C@@H]2C[C@H]3[C@@H]4CCC5=CC(=O)C=C[C@]5(C)[C@H]4[C@@H](O)C[C@]3(C)[C@]2(C(=O)CO)O1 (some centres not stated) [Budesonide] | -0.313 | -0.695 | 0.452 | 0.254 | -0.143 | 0.318 |
| CN(C)c1nc(N(C)C)nc(N(C)C)n1 [Altretamine] | -0.54 | -1.33 | -0.283 | -0.6 | -0.517 | -0.671 |
| CN(C)CCCOc1nn(Cc2ccccc2)c2ccccc12 [Benzydamine hydrochloride] | 1.07 | 2.25 | 1.71 | -0.196 | 1.63 | 0.942 |
| CNCCC=C1c2ccccc2C=Cc2ccccc21 [Norcyclobenzaprine] | 3.26 | 2.08 | 1.91 | 1.02 | 3.06 | 3.6 |
| CC(C)(Oc1ccc(CCNC(=O)c2ccc(Cl)cc2)cc1)C(=O)O [Bezafibrate] | -0.429 | -0.597 | -0.437 | -0.728 | -0.456 | -0.612 |
| C[C@]12C=CC(=O)C=C1CC[C@H]1[C@@H]3C[C@@H](O)[C@](O)(C(=O)CO)[C@@]3(C)C[C@H](O)[C@@]12F [Triamcinolone] | -0.203 | -0.607 | -0.346 | -0.264 | -0.211 | -0.572 |
| CCCCCCCCNC(C)C(O)c1ccc(SC(C)C)cc1 (configuration not stated) [Suloctidil] | 2.96 | -0.389 | 1.67 | 1.53 | 3.3 | 3.27 |
| CC[C@]12CCCN3CCc4c(n(c5ccccc45)C(=O)C1)[C@@H]32 [Eburnamonine (-)] | -0.525 | -1.3 | -0.836 | -2.15 | -0.422 | -0.458 |
| CC1(C)S[C@@H]2[C@H](NC(=O)[C@H](NC(=O)N3CCNC3=O)c3ccccc3)C(=O)N2[C@H]1C(=O)O [Azlocillin sodium salt] | -0.496 | -0.655 | -0.388 | -0.517 | -0.464 | -0.493 |
| CN(C)CCCN1c2ccccc2Sc2ccc(Cl)cc21 [Chlorpromazine hydrochloride] | 3.29 | 1.39 | 0.659 | 0.0307 | 2.35 | 1.67 |
| Nc1ncnc2c1ncn2C1OC(COP(=O)(O)O)C(O)C1O (configuration not stated) [Adenosine 5'-monophosphate monohydrate] | -0.591 | 0.12 | -0.666 | 0.0121 | -0.493 | -0.612 |
| Nc1c2c(nc3ccccc13)CCCC2 [Tacrine hydrochloride] | 0.535 | 0.705 | -0.59 | 0.0516 | 0.0216 | 0.583 |
| CC/C(=C(/CC)c1ccc(O)cc1)c1ccc(O)cc1 [Diethylstilbestrol] | -0.432 | -0.702 | -0.0535 | -0.813 | -0.37 | -0.493 |
| CC[C@H]1OC(=O)[C@H](C)[C@@H](O[C@H]2C[C@@](C)(OC)[C@@H](O)[C@H](C)O2)[C@H](C)[C@@H](O[C@@H]2O[C@H](C)C[C@H](N(C)C)[C@H]2O)[C@](C)(OC)C[C@@H](C)C(=O)[C@H](C)[C@@H](O)[C@]1(C)O [Clarithromycin] | -0.524 | 0.332 | -0.0542 | 0.0043 | -0.407 | -0.21 |
| C=CCN1CCCC1CNC(=O)c1cc2nn[nH]c2cc1OC (configuration not stated) [Alizapride HCl] | -0.413 | 0.636 | -0.622 | -0.69 | -0.538 | -0.182 |
| Cn1cnc([N+](=O)[O-])c1Sc1ncnc2[nH]cnc12 [Azathioprine] | -0.583 | -0.922 | -0.805 | -1.15 | -0.521 | -0.677 |

Source: the supplement of paper PMC6607015
